# Source: PubChem BioAssay (NCATS)
# Where “and” joins values, the source holds several entries; their conditions need not be identical. Equal values may be shown once. A number with no mark means an inactive call. Inconclusive results are not listed. A call without a number means that no potency is given here. Some structures have more than one record in an assay (separate samples or runs), and their calls can disagree. Calls of active or inactive are those of the source. Unless noted, calls follow the shape of the dose curve; as a rule, active = well fitted curve in the direction sought with a large enough effect; inconclusive = small, poorly fitted or top-dose-only effect, or another doubt; inactive = no such curve, though single readings can be large; an effect the other way counts as inactive or inconclusive.
# Legend:
# Es-2 = experiment: Primary qHTS to identify gynecologic anti-cancer compounds using libraries of approved drugs and bioactive compounds (AID 1345084); details: Gynecologic cancer cell panel viability, ATPlite luminescence, 48 h; series mostly up to 57.5 µM; also: nearly all actives have a fitted effect of over 55% in size; also: potency is read from the fitted curve at half-maximal effect
# Method in brief: (§1)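 In this quantitative HTS, cell killing is estimated from loss of ATP-dependent luciferase light. Cells see five compound concentrations over a 48 h exposure.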
# HeLa = experiment: as above; details: Gynecologic cancer cell panel viability, ATPlite luminescence, 48 h; series mostly up to 57.5 µM
# Method in brief: as §1
# Hek293T = experiment: as above; details: Gynecologic cancer cell panel viability, ATPlite luminescence, 48 h, control line for the selectivity index; series mostly up to 57.5 µM
# Method in brief: as §1
# OV90 = experiment: as above; details: Gynecologic cancer cell panel viability, ATPlite luminescence, 48 h; series mostly up to 57.5 µM
# Method in brief: as §1
# PA-1 = experiment: as above; details: Gynecologic cancer cell panel viability, ATPlite luminescence, 48 h; series mostly up to 57.5 µM
# Method in brief: as §1
# SKOV3 = experiment: as above; details: Gynecologic cancer cell panel viability, ATPlite luminescence, 48 h; series mostly up to 57.5 µM
# Method in brief: as §1
# Tov-21-G = experiment: as above; details: Gynecologic cancer cell panel viability, ATPlite luminescence, 48 h; series mostly up to 57.5 µM
# Method in brief: as §1
# Tov112D = experiment: as above; details: Gynecologic cancer cell panel viability, ATPlite luminescence, 48 h; series mostly up to 57.5 µM
# Method in brief: as §1
# [1] = Drug repurposing screens with cells derived from glioblastoma tumor samples (AID 1345199); details: GBM patient neurospheres viability, ATP luminescence, 48 h; also: nearly all actives have a fitted effect of over 40% in size; also: potency is read from the fitted curve at half-maximal effect
# Method in brief: (§2)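 Four patient lines of CD133+ GBM neurospheres were screened at several concentrations; hits were retested in those lines plus three slower-growing GBM lines, using 48-hour treatment and ATP-based viability.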
# astro = experiment: as above; details: viability, ATP luminescence, 48 h; series mostly up to 45.9 µM
# Method in brief: as §2
# JEG-3 = experiment: Primary qHTS to identify gynecologic anti-cancer compounds using libraries of approved drugs and bioactive compounds (AID 1345084); details: Gynecologic cancer cell panel viability, ATPlite luminescence, 48 h; series mostly up to 57.5 µM; also: nearly all actives have a fitted effect of over 55% in size; also: potency is read from the fitted curve at half-maximal effect
# Method in brief: as §1
# [2] = biological target: Nuclear receptor subfamily 1 group I member 2 (Rattus norvegicus) (UniProt Q9R1A7); experiment: qHTS assay for small molecule activators of the rat pregnane X receptor (rPXR) signaling pathway (AID 651751; call rule not given here); details: rPXR reporter cells, luciferase (One-Glo), 24 h
# Sequence of Nuclear receptor subfamily 1 group I member 2 (Rattus norvegicus) (Q9R1A7 whole entry, looked up): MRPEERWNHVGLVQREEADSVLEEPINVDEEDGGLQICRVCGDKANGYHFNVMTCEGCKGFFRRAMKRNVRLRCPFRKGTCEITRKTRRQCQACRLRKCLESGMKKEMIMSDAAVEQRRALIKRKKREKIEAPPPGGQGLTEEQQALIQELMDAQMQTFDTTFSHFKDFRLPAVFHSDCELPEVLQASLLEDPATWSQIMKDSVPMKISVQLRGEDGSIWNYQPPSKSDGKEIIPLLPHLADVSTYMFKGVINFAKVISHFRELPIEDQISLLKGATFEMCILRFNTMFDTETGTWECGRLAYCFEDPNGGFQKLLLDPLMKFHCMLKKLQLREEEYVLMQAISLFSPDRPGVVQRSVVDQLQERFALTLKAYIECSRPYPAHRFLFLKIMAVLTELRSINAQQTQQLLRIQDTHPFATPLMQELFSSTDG
# [3] = qHTS assay to identify inhibitors of the type 1 interferon - major histocompatibility complex class I in skeletal muscle: Counter screen cell viability and HiBit confirmation (AID 1347412); details: iHSKM muscle cells + IFN-b, HiBiT or CellTiter-Glo, 24 h; Potency: HiBiT; Viability, at 45.9 µM (top of the series); also: potency is read from the fitted curve at half-maximal effect; nearly all actives have a fitted effect of over 60% in size
# Method in brief: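 After 24 h with human IFN-beta (4 ng/ml) and compound titrations (top 46 uM final, 1:3, 12 points), HLA-B HiBit myoblasts were lysed for either Nano-Glo HiBiT luminescence or CellTiter Glo viability on paired plates.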
# [4] = qHTS assay for small molecule activators of the human pregnane X receptor (PXR) signaling pathway (AID 720659; call rule not given here)
# [5] = at 45.9 µM (top of the series), tumour line B
# [6] = at 45.9 µM (top of the series), tumour line D
# [7] = at 46 µM (top of the series), tumour line A
Structure (SMILES),Potency (Es-2),Potency (HeLa),Potency (Hek293T),Potency (OV90),Potency (PA-1),Potency (SKOV3),Potency (Tov-21-G),Potency (Tov112D),"activity, negative = cell killing [1, 5]",Potency ([1]; tumour line A),Potency ([1]; tumour line D),"activity, negative = cell killing [1, 6]","activity, negative = cell killing [1, 7]",Potency (astro),Potency (JEG-3),Potency ([1]; tumour line B),max response [2],Potency [3],outcome [4]
Cn1cc(C2=C(c3cn(C4CCN(Cc5ccccn5)CC4)c4ccccc34)C(=O)NC2=O)c2ccccc21,inactive,inactive,inactive,inactive,inactive,inactive,inactive,inactive,31.3%,2.51 µM (active),20 µM (active),–,–,–,–,–,–,–,–
CC[N+](CC)(CC)CC,inactive,inactive,inactive,inactive,inactive,inactive,inactive,inactive,-10.8%,–,–,-7.23%,-23.7%,inactive,–,–,–,–,–
CC(=O)[C@H]1CC[C@H]2[C@@H]3CC[C@H]4C[C@H](O)CC[C@]4(C)[C@H]3C(=O)C[C@]12C,inactive,inactive,inactive,inactive,inactive,inactive,inactive,inactive,-8.44%,–,–,-5.23%,–,inactive,–,–,–,–,–
Cc1ccc(S(=O)(=O)N[C@@H](CCCCN)C(=O)CCl)cc1,inactive,inactive,inactive,inactive,inactive,inactive,inactive,inactive,-22.5%,–,–,–,–,inactive,inactive,–,–,–,–
CC(C)(C)CC(C)(C)c1ccc(O)cc1,inactive,inactive,inactive,inactive,inactive,inactive,inactive,inactive,–,–,63.1 µM (active),-15%,–,–,–,44.7 µM (active),-11.1%,–,–
CCC(C(N)=O)N1CCCC1=O (stereo unspecified),inactive,inactive,inactive,inactive,inactive,–,inactive,inactive,-7.31%,–,–,-6.8%,-24.9%,inactive,inactive,–,–,–,–
O=[N+]([O-])c1cc([As](=O)(O)O)ccc1O,inactive,inactive,inactive,inactive,inactive,inactive,inactive,inactive,–,–,–,–,–,inactive,inactive,–,–,–,–
c1ccc(C2CC2)c(OCC2=NCCN2)c1,inactive,inactive,inactive,inactive,–,inactive,inactive,inactive,-20.7%,11.2 µM (active),–,-19.1%,–,inactive,inactive,–,–,–,–
C[C@]12CCC(=O)C(O)=C1CC[C@@H]1[C@@H]2CC[C@]2(C)C(=O)CC[C@@H]12,inactive,inactive,inactive,inactive,inactive,inactive,inactive,inactive,–,–,–,–,–,inactive,inactive,–,2.3%,–,–
CC(C)(C)NCC(O)c1cc(Cl)c(N)c(Cl)c1 (stereo unspecified),inactive,inactive,inactive,inactive,inactive,inactive,inactive,inactive,-4.05%,–,–,-25.9%,–,inactive,–,–,–,–,–
C=C1CC[C@@]2(O)[C@H]3Cc4ccc(O)c5c4[C@@]2(CCN3CC2CC2)[C@H]1O5,inactive,inactive,inactive,inactive,inactive,inactive,inactive,inactive,-11%,–,–,5.06%,–,inactive,–,–,–,–,–
C[C@@H]1O[C@@H](O[C@H]2C[C@@H](O)[C@]3(CO)[C@H]4[C@H](O)C[C@]5(C)[C@@H](C6=CC(=O)OC6)CC[C@]5(O)[C@@H]4CC[C@]3(O)C2)[C@H](O)[C@H](O)[C@H]1O,316 nM (active) and 141 nM (active),224 nM (active) and 158 nM (active),282 nM (active) and 178 nM (active),447 nM (active) and 794 nM (active),316 nM (active) and 141 nM (active),251 nM (active) and 158 nM (active),251 nM (active) and 141 nM (active),89.1 nM (active) and 100 nM (active),–,0.158 µM (active),0.398 µM (active),–,–,316 nM (active) and 89.1 nM (active),–,0.112 µM (active),0.133%,70.1 nM (active) and 55.7 nM (active),inactive
Clc1cccc(N2CCNCC2)c1,inactive,inactive,inactive,inactive,inactive,inactive,inactive,inactive,-20%,35.5 µM (active),–,–,–,inactive,–,–,–,–,–
CCC(=O)C(CC(C)N(C)C)(c1ccccc1)c1ccccc1 (stereo unspecified),inactive,inactive,inactive,–,inactive,–,inactive,inactive,–,–,–,–,–,inactive,inactive,–,–,–,–
C=CCN1CC[C@]23c4c5ccc(O)c4O[C@H]2C(=O)CC[C@@]3(O)[C@H]1C5,inactive,inactive,inactive,inactive,inactive,inactive,inactive,inactive,–,–,–,-22.2%,15.9%,inactive,–,–,–,–,–
CC(O)(CS(=O)(=O)c1ccc(F)cc1)C(=O)Nc1ccc(C#N)c(C(F)(F)F)c1 (stereo unspecified),inactive,inactive,inactive,inactive,inactive,inactive,inactive,inactive,–,–,–,–,–,–,–,–,–,–,–
Oc1ccccc1-c1ccccc1,inactive,inactive,inactive,inactive,inactive,inactive,inactive,inactive,-14.5%,–,–,-15.4%,-19.2%,inactive,–,–,-0.588% [middle of 4 runs],–,–
COc1ccc(C(=O)c2c(C)n(CCN3CCOCC3)c3ccccc23)cc1,inactive,inactive,inactive,inactive,inactive,–,inactive,inactive,-14.8%,–,–,-16%,–,inactive,inactive,–,–,–,–
